Measured values as given in PMC7862700, “An all-to-all approach to the identification of sequence-specific readers for epigenetic DNA modifications on cytosine”.

Columns and labels:
Assay in all cases: DAPPL (digital affinity profiling via proximity ligation, sequencing); 10 mM Tris-HCl pH 7.5, 50 mM NaCl, 1 mM DTT, 4% glycerol, room temperature, 30 min; GST-TFs on glutathione beads, 16-mer random dsDNA library, 0.1% formaldehyde crosslink after washing; high values mean tight binding
FLI1 = target: T1, FLI1 (Homo sapiens, UniProt Q01543 1-452); settings: protein: recombinant; tags: N-terminal GST; dsDNA, one strand shown
T1 sequence: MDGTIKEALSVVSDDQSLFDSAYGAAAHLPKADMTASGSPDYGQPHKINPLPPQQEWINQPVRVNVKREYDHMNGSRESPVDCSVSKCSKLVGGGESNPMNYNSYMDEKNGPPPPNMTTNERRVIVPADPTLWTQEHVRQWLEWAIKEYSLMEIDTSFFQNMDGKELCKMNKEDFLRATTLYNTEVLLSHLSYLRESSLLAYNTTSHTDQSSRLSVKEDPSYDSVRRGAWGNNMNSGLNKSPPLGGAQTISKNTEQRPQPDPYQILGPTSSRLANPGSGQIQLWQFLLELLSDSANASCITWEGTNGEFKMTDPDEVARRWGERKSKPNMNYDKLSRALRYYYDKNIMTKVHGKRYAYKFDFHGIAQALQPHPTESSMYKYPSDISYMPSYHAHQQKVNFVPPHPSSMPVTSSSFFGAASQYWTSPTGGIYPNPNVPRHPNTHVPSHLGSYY
Procedure, shortened: (§1)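 Human transcription factors carrying a GST fusion were produced in yeast, bound to glutathione beads, tagged with DNA barcodes and pooled together with a tag-only sample. Each pool was held with 200 nmole of a random double-stranded 16-mer DNA library in Tris/NaCl/DTT/glycerol buffer for 30 min at room temperature, then washed, crosslinked in 0.1% formaldehyde, proximity-ligated with BsaI/T4 ligase (1 h, 37 °C), PCR-amplified and sequenced on an Illumina NextSeq500. Binding signal is the read frequency of each hexamer for a given factor divided by its frequency in the tag-only sample.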

ELK1 = target: T2, ELK1 (Homo sapiens, UniProt P19419 1-428); settings: protein: recombinant; tags: N-terminal GST; dsDNA, one strand shown
T2 sequence: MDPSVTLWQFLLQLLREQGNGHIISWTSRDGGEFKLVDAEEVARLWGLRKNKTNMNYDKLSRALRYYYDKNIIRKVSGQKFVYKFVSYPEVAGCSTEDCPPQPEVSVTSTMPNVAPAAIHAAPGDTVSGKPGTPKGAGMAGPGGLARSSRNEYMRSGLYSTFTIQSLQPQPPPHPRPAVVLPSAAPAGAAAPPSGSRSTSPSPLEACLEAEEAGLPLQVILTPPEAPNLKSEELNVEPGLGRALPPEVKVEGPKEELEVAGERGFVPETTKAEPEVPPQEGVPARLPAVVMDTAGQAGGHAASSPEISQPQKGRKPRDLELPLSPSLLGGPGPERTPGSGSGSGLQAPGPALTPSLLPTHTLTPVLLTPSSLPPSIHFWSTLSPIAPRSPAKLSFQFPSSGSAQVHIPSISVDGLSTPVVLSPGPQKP
Procedure, shortened: as §1

GABPA = target: T3, GABPA (Homo sapiens, UniProt Q06546 1-454); settings: protein: recombinant; tags: N-terminal GST; dsDNA, one strand shown
T3 sequence: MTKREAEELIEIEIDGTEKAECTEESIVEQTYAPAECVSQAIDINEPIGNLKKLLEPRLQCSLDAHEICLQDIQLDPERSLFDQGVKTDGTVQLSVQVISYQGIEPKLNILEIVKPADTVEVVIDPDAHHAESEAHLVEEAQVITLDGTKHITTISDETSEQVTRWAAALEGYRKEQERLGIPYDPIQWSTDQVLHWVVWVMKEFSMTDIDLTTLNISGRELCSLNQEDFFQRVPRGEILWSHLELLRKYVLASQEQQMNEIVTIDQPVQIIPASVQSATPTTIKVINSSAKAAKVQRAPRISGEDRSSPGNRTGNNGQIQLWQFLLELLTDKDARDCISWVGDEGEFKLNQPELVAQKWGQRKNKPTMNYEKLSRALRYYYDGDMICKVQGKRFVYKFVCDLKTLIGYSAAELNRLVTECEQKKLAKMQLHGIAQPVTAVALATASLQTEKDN
Procedure, shortened: as §1

ERG = target: T4, ERG (Homo sapiens, UniProt P11308 1-479); settings: protein: recombinant; tags: N-terminal GST; dsDNA, one strand shown
T4 sequence: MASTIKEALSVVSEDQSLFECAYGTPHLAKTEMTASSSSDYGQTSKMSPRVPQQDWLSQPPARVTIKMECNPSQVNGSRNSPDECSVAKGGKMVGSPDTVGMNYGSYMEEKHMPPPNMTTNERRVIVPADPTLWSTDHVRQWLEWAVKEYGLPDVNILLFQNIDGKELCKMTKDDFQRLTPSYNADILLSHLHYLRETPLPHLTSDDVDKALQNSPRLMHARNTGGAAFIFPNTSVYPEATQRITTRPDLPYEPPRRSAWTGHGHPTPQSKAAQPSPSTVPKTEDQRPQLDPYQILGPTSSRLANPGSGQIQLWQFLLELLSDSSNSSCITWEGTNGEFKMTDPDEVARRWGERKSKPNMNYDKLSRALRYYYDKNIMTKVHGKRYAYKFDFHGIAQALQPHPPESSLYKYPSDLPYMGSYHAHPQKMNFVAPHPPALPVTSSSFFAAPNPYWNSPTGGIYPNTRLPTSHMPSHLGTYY
Procedure, shortened: as §1

ELF1 = ELF1 (Homo sapiens, UniProt P32519 1-619); settings: protein: recombinant; tags: N-terminal GST; dsDNA, one strand shown
Procedure, shortened: as §1

EHF = target: T5, EHF (Homo sapiens, UniProt Q9NZC4 1-300); settings: protein: recombinant; tags: N-terminal GST; dsDNA, one strand shown
T5 sequence: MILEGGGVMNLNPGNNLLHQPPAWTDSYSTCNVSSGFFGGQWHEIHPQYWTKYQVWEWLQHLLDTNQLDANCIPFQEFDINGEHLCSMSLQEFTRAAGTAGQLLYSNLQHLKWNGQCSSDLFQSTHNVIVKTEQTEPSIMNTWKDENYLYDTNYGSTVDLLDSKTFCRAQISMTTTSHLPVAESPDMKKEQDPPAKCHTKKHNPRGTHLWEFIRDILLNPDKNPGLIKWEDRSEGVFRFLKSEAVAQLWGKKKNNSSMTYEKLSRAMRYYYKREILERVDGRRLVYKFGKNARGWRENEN
Procedure, shortened: as §1

SPI1 = SPI1 (Homo sapiens, UniProt P17947 1-270); settings: protein: recombinant; tags: N-terminal GST; dsDNA, one strand shown
Procedure, shortened: as §1

SPIB = SPIB (Homo sapiens, UniProt Q01892 1-262); settings: protein: recombinant; tags: N-terminal GST; dsDNA, one strand shown
Procedure, shortened: as §1

ELK3 = target: T6, ELK3 (Homo sapiens, UniProt P41970 1-407); settings: protein: recombinant; tags: N-terminal GST; dsDNA, one strand shown
T6 sequence: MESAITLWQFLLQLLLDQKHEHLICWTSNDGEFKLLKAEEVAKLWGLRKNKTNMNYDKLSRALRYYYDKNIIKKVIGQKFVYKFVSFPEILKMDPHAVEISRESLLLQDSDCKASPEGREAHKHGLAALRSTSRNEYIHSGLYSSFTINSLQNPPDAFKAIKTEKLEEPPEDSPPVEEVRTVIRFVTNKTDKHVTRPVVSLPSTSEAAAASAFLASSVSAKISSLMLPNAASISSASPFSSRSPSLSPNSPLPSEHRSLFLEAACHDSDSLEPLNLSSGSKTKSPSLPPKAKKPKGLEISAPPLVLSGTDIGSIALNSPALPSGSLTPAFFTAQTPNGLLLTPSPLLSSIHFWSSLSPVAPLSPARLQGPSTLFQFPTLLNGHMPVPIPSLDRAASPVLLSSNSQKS
Procedure, shortened: as §1

FEV = target: T7, FEV (Homo sapiens, UniProt Q99581 1-238); settings: protein: recombinant; tags: N-terminal GST; dsDNA, one strand shown
T7 sequence: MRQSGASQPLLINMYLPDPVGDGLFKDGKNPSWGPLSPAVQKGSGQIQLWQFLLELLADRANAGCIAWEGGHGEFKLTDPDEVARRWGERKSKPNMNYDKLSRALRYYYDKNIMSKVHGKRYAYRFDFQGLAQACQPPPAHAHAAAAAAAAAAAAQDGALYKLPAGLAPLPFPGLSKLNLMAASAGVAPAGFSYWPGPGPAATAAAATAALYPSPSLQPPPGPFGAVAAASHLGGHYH
Procedure, shortened: as §1

ETV5 = ETV5 (Homo sapiens, UniProt P41161 1-510); settings: protein: recombinant; tags: N-terminal GST; dsDNA, one strand shown
Procedure, shortened: as §1

HSF1 = HSF1 (Homo sapiens, UniProt Q00613 1-529); settings: protein: recombinant; tags: N-terminal GST; chain copies: 3; dsDNA, one strand shown
Procedure, shortened: as §1

SPIC = target: T8, SPIC (Homo sapiens, UniProt Q8N5J4 1-248); settings: protein: recombinant; tags: N-terminal GST; dsDNA, one strand shown
T8 sequence: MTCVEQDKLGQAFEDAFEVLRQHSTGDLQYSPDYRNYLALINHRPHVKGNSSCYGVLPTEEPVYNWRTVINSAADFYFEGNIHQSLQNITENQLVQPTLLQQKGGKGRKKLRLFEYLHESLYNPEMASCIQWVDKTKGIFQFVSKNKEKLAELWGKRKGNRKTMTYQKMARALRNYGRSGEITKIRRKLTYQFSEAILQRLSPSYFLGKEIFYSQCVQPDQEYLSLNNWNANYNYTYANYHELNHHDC
Procedure, shortened: as §1

ELF4 = ELF4 (Homo sapiens, UniProt Q99607 1-663); settings: protein: recombinant; tags: N-terminal GST; dsDNA, one strand shown
Procedure, shortened: as §1

ELK4 = target: T9, ELK4 (Homo sapiens, UniProt P28324-2 1-405); settings: protein: recombinant; tags: N-terminal GST; dsDNA, one strand shown
T9 sequence: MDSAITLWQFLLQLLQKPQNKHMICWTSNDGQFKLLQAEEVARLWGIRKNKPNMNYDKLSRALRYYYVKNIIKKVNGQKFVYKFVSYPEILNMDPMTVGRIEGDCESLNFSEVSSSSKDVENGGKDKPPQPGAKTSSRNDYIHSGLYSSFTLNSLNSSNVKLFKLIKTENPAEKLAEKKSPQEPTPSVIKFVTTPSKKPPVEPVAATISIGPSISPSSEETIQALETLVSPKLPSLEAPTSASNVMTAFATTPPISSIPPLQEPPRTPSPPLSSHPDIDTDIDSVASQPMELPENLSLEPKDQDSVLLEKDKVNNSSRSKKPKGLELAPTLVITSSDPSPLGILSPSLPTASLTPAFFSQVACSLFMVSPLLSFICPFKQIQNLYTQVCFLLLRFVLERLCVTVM
Procedure, shortened: as §1

ELF3 = target: T10, ELF3 (Homo sapiens, UniProt P78545 1-371); settings: protein: recombinant; tags: N-terminal GST; dsDNA, one strand shown
T10 sequence: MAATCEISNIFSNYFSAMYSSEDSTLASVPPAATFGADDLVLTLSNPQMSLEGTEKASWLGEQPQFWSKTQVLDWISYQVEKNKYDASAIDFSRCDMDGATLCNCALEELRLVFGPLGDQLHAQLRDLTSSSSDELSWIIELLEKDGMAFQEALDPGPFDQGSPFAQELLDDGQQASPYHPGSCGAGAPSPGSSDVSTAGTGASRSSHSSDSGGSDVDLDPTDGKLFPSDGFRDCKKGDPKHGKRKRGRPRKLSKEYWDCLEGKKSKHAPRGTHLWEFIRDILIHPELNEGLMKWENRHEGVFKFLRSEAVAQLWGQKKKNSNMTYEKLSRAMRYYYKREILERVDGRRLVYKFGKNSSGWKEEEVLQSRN
Procedure, shortened: as §1

CRX = CRX (Homo sapiens, UniProt O43186 1-299); settings: protein: recombinant; tags: N-terminal GST; dsDNA, one strand shown
Procedure, shortened: as §1

ETV1 = ETV1 (Homo sapiens, UniProt P50549 1-477); settings: protein: recombinant; tags: N-terminal GST; dsDNA, one strand shown
Procedure, shortened: as §1

ELF1, sequence (P32519 whole entry): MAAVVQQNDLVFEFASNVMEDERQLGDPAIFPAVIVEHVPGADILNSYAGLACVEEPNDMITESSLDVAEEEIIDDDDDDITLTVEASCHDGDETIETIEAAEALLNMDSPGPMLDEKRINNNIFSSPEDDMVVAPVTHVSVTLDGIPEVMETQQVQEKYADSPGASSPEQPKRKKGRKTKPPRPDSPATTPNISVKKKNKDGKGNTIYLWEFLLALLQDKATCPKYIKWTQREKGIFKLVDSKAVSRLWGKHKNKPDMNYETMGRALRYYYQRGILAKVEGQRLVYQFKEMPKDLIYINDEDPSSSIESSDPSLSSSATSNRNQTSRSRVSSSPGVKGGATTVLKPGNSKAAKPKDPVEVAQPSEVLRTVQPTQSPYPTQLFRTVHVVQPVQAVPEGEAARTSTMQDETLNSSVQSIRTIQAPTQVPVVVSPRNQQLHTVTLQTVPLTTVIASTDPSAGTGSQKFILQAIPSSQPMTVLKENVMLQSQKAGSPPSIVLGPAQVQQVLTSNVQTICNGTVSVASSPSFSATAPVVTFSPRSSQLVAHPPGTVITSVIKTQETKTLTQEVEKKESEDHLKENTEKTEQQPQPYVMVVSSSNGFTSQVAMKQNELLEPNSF
ETV1, sequence (P50549 whole entry): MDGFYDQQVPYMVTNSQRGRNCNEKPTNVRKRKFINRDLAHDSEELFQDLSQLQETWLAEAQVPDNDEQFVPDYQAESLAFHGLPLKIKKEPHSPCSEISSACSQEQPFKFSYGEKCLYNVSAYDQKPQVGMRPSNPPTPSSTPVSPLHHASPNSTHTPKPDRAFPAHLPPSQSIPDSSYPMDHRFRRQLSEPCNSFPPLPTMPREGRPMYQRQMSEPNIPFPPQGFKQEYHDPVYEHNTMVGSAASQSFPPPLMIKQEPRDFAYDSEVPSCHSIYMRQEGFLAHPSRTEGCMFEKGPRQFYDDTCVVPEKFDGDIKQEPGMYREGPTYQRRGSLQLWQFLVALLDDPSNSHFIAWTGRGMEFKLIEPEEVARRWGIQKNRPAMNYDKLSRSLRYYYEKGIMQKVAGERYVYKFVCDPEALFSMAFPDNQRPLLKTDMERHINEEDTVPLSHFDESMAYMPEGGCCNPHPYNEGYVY
ELF4, sequence (Q99607 whole entry): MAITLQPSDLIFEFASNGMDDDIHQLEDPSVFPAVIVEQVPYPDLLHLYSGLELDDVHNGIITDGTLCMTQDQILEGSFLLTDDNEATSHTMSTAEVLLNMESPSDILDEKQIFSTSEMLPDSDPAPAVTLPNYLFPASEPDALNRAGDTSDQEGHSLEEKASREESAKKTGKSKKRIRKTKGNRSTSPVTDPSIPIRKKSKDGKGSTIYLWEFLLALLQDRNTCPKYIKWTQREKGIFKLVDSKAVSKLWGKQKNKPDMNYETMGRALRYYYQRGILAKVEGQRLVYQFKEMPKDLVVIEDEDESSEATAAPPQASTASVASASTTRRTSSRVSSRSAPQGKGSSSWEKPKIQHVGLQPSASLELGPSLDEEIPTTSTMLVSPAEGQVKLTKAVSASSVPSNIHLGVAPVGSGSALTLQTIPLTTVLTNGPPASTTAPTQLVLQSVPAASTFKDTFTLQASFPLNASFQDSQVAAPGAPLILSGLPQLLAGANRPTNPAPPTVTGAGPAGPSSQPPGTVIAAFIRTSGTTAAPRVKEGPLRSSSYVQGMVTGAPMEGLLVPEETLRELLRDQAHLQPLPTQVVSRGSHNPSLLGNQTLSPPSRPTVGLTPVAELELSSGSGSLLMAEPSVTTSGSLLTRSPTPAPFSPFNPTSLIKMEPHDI
SPIB, sequence (Q01892 whole entry): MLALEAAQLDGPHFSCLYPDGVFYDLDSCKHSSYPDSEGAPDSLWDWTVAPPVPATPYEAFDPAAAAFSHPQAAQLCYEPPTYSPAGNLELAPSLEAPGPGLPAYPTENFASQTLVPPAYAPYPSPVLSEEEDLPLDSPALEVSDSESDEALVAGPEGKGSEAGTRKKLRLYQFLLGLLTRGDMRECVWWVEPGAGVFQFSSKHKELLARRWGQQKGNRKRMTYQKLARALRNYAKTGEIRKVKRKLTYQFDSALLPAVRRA
CRX, sequence (O43186 whole entry): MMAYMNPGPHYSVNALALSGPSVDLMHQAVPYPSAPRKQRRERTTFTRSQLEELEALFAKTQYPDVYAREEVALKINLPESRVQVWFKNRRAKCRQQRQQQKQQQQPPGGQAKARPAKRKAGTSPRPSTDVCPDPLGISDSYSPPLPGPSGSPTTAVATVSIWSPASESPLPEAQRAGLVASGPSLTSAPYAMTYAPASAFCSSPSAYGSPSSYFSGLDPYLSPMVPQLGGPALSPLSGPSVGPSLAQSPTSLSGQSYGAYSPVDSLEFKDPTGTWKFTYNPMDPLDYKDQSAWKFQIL
HSF1, sequence (Q00613 whole entry): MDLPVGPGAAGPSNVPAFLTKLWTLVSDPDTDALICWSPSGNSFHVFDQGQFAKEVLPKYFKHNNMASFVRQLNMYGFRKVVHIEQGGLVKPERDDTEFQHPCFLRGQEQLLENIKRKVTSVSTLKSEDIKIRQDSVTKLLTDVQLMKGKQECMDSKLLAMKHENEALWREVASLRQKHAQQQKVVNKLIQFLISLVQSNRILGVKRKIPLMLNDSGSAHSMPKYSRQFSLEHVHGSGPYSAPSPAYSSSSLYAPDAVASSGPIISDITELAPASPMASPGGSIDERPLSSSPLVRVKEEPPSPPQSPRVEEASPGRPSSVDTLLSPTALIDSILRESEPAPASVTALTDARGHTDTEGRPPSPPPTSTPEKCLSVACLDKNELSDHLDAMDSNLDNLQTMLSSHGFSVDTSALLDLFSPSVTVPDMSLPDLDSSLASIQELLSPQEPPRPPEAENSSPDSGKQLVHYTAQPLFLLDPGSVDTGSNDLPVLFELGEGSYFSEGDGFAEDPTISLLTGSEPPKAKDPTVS
ETV5, sequence (P41161 whole entry): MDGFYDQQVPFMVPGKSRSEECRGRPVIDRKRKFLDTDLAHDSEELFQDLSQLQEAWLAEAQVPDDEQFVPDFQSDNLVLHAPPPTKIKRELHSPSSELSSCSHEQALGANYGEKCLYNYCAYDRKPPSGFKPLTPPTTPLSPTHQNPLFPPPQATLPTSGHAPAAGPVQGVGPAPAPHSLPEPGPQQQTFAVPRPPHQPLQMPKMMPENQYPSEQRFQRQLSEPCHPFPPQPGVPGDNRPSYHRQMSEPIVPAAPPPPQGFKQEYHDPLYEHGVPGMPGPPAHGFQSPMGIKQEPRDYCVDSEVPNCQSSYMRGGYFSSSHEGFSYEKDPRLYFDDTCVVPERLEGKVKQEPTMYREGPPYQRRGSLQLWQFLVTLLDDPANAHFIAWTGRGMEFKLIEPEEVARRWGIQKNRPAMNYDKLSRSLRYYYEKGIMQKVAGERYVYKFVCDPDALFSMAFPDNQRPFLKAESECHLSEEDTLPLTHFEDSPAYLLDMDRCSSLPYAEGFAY

## CATGAT
FLI1
  binding signal: 1.15 fold enrichment (6-mer frequency, TF over GST control)
ELK1
  binding signal: 1.06 fold enrichment (6-mer frequency, TF over GST control)
GABPA
  binding signal: 1.19 fold enrichment (6-mer frequency, TF over GST control)
ERG
  binding signal: 1.03 fold enrichment (6-mer frequency, TF over GST control)
ELF1
  binding signal: 1.09 fold enrichment (6-mer frequency, TF over GST control)
EHF
  binding signal: 1.09 fold enrichment (6-mer frequency, TF over GST control)
SPI1
  binding signal: 1.03 fold enrichment (6-mer frequency, TF over GST control)
SPIB
  binding signal: 1.04 fold enrichment (6-mer frequency, TF over GST control)
ELK3
  binding signal: 1.19 fold enrichment (6-mer frequency, TF over GST control)
FEV
  binding signal: 1.06 fold enrichment (6-mer frequency, TF over GST control)
ETV5
  binding signal: 1.08 fold enrichment (6-mer frequency, TF over GST control)
HSF1
  binding signal: 1.1 fold enrichment (6-mer frequency, TF over GST control)
SPIC
  binding signal: 1.14 fold enrichment (6-mer frequency, TF over GST control)
ELF4
  binding signal: 1.17 fold enrichment (6-mer frequency, TF over GST control)
ELK4
  binding signal: 1.13 fold enrichment (6-mer frequency, TF over GST control)
ELF3
  binding signal: 1.08 fold enrichment (6-mer frequency, TF over GST control)
CRX
  binding signal: 1.17 fold enrichment (6-mer frequency, TF over GST control)
ETV1
  binding signal: 1.07 fold enrichment (6-mer frequency, TF over GST control)
